# Results: ChEMBL document CHEMBL1961873, “Compounds: GSK PKIS; Assays: Nanosyn kinase panel” (2012)
# What was measured:
# [1] = molecular target: T1, Tyrosine-protein kinase ITK/TSK (Homo sapiens) (UniProt Q08881); details: at 1 µM;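 also: values are mean percent inhibition of ITK from the GSK PKIS screen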
# T1 sequence (whole entry): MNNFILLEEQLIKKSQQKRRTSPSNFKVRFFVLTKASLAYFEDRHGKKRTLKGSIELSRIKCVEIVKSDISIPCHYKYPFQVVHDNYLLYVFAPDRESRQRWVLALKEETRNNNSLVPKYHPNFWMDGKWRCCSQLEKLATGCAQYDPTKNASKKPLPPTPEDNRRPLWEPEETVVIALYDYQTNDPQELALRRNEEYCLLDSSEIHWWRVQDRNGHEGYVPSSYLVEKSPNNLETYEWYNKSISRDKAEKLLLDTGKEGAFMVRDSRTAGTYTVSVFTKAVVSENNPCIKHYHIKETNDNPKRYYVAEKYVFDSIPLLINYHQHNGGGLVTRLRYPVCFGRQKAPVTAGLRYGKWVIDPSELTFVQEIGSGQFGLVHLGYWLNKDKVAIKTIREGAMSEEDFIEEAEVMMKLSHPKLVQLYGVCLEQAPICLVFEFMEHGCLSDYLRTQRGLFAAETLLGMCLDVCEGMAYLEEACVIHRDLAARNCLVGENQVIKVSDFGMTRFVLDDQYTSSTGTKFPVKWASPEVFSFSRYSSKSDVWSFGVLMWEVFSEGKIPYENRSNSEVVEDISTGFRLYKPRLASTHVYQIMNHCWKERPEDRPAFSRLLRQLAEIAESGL
# [2] = molecular target: Tyrosine-protein kinase JAK1 (Homo sapiens) (UniProt P23458); details: at 0.1 µM
# Sequence of Tyrosine-protein kinase JAK1 (Homo sapiens) (P23458 whole entry): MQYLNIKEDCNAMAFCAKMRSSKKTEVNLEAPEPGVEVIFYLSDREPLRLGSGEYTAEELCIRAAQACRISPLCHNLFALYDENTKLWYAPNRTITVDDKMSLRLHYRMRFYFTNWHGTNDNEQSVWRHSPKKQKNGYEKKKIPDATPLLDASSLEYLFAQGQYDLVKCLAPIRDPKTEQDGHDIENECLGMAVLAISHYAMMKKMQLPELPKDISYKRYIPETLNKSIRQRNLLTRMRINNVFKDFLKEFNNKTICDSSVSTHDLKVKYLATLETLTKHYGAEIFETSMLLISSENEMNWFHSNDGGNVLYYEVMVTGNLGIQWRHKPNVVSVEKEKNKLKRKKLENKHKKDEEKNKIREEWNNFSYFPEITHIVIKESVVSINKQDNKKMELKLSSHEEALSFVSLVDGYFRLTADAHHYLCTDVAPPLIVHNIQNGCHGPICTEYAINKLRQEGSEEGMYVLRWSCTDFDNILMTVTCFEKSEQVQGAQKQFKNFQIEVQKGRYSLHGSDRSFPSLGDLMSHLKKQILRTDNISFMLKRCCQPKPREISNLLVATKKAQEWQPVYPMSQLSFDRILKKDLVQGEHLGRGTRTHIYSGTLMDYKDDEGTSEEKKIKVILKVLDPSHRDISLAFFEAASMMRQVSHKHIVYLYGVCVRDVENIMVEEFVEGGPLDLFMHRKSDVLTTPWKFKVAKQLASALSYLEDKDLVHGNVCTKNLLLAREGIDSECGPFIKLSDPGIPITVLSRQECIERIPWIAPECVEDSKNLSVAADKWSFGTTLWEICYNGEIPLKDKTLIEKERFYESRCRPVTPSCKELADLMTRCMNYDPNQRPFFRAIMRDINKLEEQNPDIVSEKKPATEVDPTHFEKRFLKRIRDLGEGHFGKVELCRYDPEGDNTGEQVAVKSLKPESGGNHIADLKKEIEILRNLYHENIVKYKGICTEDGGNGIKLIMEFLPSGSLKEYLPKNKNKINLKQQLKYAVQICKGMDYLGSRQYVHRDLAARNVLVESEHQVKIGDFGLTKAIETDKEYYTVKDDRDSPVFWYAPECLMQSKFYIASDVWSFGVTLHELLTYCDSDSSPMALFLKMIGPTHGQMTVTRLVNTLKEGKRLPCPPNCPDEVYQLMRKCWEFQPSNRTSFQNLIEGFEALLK
# [3] = molecular target: Tyrosine-protein kinase JAK1 (Homo sapiens) (UniProt P23458); details: at 1 µM
# [4] = molecular target: Tyrosine-protein kinase JAK2 (Homo sapiens) (UniProt O60674); details: at 0.1 µM
# [5] = molecular target: Tyrosine-protein kinase JAK2 (Homo sapiens) (UniProt O60674); details: at 1 µM
# [6] = molecular target: T2, Tyrosine-protein kinase JAK3 (Homo sapiens) (UniProt P52333); details: at 0.1 µM
# T2 sequence (whole entry): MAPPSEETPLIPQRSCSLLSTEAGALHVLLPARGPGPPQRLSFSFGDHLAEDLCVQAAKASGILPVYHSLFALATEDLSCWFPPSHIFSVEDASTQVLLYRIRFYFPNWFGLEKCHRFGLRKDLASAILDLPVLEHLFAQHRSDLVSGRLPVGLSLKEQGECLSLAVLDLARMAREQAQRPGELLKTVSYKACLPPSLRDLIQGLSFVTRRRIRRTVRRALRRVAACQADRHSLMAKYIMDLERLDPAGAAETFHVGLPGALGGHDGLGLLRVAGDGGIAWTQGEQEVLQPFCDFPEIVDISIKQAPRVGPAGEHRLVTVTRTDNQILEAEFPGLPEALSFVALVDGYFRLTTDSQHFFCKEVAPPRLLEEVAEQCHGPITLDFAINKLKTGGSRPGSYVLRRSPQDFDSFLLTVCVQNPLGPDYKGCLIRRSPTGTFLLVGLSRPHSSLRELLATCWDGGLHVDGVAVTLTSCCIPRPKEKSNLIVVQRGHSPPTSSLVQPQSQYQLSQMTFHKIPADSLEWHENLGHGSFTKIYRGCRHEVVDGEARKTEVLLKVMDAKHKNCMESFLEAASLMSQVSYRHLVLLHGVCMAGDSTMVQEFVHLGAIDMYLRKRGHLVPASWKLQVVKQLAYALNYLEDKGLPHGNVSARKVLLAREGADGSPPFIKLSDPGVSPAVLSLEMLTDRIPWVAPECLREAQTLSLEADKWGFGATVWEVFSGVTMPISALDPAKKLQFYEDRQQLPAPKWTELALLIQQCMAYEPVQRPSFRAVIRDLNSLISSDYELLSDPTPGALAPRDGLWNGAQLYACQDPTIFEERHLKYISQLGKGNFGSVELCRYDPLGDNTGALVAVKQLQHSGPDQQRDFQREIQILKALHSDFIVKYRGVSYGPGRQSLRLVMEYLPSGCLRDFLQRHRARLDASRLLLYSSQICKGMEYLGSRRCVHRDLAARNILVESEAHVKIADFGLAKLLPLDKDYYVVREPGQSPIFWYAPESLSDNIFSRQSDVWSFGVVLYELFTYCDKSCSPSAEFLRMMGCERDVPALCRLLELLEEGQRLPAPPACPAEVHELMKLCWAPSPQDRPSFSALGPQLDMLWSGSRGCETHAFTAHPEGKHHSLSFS
# [7] = molecular target: T2, Tyrosine-protein kinase JAK3 (Homo sapiens); details: at 1 µM
# [8] = molecular target: Vascular endothelial growth factor receptor 2 (Homo sapiens) (UniProt P35968); details: at 0.1 µM
# Sequence of Vascular endothelial growth factor receptor 2 (Homo sapiens) (P35968 whole entry): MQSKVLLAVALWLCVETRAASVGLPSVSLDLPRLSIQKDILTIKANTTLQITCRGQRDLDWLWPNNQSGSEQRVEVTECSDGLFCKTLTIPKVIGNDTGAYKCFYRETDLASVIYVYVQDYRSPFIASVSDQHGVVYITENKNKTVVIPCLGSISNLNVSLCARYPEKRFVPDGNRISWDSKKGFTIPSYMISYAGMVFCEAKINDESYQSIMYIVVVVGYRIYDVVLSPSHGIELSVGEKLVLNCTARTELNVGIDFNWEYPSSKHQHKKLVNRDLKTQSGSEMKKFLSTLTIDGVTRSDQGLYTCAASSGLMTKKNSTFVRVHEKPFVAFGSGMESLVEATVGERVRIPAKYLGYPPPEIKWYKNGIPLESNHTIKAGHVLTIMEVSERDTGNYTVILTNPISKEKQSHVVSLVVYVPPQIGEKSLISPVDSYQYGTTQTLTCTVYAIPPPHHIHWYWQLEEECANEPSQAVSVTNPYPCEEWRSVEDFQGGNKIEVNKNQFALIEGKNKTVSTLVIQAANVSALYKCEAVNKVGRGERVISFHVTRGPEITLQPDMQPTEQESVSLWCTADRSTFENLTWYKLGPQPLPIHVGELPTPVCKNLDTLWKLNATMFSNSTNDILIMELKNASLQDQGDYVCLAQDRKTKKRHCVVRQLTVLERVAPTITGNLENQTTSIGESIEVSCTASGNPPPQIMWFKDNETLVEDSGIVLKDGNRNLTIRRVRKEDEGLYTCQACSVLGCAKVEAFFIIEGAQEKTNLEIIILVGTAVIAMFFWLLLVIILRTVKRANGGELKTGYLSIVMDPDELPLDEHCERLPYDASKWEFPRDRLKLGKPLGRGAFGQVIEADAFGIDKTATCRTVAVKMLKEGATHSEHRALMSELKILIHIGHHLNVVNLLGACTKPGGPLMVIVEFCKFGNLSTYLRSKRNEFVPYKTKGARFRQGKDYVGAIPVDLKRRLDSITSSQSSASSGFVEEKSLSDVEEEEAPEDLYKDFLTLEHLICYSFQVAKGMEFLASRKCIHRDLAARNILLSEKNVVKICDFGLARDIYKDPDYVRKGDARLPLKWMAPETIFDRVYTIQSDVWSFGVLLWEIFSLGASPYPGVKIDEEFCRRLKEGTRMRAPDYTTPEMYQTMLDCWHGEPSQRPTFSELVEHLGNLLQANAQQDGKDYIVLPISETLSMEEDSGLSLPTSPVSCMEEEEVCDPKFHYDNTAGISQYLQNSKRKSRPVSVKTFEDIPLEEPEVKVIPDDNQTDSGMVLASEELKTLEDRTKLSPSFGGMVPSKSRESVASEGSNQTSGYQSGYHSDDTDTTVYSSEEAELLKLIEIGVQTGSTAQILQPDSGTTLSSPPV
# [9] = molecular target: Vascular endothelial growth factor receptor 2 (Homo sapiens) (UniProt P35968); details: at 1 µM
# [10] = molecular target: Mast/stem cell growth factor receptor Kit (Homo sapiens) (UniProt P10721); details: at 0.1 µM
# Sequence of Mast/stem cell growth factor receptor Kit (Homo sapiens) (P10721 whole entry): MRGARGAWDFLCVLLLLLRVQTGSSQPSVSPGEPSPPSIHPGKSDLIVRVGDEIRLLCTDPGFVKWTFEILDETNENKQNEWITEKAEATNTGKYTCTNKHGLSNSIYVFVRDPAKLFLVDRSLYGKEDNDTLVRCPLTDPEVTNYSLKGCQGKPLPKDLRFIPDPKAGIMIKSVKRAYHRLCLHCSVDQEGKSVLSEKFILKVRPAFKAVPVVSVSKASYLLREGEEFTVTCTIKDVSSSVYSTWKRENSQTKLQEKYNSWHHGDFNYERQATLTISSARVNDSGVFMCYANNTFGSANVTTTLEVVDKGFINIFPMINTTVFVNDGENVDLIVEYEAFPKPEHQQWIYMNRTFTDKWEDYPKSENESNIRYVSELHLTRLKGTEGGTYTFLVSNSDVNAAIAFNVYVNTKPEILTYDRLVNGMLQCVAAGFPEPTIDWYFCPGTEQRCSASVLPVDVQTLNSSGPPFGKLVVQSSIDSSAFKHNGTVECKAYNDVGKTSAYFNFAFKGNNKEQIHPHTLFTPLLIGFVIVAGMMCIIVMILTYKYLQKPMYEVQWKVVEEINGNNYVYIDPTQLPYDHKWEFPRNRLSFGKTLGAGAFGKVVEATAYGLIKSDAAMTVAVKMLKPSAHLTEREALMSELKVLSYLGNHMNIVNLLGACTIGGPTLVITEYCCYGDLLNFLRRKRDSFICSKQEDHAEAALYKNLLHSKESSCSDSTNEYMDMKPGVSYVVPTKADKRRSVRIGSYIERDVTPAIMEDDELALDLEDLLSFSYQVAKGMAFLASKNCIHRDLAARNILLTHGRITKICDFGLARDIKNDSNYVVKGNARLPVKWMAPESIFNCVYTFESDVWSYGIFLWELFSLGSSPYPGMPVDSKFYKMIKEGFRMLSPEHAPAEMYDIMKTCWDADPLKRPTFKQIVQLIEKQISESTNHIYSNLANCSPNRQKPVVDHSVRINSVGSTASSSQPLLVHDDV
# [11] = molecular target: Mast/stem cell growth factor receptor Kit (Homo sapiens) (UniProt P10721); details: at 1 µM
# [12] = tested on: Mast/stem cell growth factor receptor Kit (Homo sapiens), P10721 [D816V]; details: at 0.1 µM
# Sequence of Mast/stem cell growth factor receptor Kit (Homo sapiens), P10721 [D816V] (P10721 whole entry D816V): as the sequence (P10721 whole entry) above, with D816V counted along it
# [13] = tested on: Mast/stem cell growth factor receptor Kit (Homo sapiens), P10721 [D816V]; details: at 1 µM
# [14] = tested on: Mast/stem cell growth factor receptor Kit (Homo sapiens), P10721 [T670I]; details: at 0.1 µM
# Sequence of Mast/stem cell growth factor receptor Kit (Homo sapiens), P10721 [T670I] (P10721 whole entry T670I): as the sequence (P10721 whole entry) above, with T670I counted along it
# [15] = tested on: Mast/stem cell growth factor receptor Kit (Homo sapiens), P10721 [T670I]; details: at 1 µM
# [16] = tested on: Mast/stem cell growth factor receptor Kit (Homo sapiens), P10721 [V560G]; details: at 0.1 µM
# Sequence of Mast/stem cell growth factor receptor Kit (Homo sapiens), P10721 [V560G] (P10721 whole entry V560G): as the sequence (P10721 whole entry) above, with V560G counted along it
# [17] = tested on: Mast/stem cell growth factor receptor Kit (Homo sapiens), P10721 [V560G]; details: at 1 µM
# [18] = molecular target: Tyrosine-protein kinase Lck (Homo sapiens) (UniProt P06239); details: at 0.1 µM
# Sequence of Tyrosine-protein kinase Lck (Homo sapiens) (P06239 2-509 limits assumed): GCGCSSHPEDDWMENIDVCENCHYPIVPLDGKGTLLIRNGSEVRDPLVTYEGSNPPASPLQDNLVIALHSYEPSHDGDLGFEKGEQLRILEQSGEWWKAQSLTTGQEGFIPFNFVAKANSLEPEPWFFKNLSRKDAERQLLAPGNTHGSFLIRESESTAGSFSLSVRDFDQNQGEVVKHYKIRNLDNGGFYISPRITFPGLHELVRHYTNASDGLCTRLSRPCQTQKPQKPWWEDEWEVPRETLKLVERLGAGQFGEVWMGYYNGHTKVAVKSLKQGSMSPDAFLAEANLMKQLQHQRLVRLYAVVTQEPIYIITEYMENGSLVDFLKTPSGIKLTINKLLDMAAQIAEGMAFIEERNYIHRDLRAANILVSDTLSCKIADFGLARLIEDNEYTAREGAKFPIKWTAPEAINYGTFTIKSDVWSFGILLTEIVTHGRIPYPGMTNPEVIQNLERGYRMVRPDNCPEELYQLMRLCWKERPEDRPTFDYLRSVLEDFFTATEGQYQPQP
# [19] = molecular target: Tyrosine-protein kinase Lck (Homo sapiens) (UniProt P06239); details: at 1 µM
# [20] = molecular target: Leukocyte tyrosine kinase receptor (Homo sapiens) (UniProt P29376); details: at 0.1 µM
# Sequence of Leukocyte tyrosine kinase receptor (Homo sapiens) (P29376 whole entry): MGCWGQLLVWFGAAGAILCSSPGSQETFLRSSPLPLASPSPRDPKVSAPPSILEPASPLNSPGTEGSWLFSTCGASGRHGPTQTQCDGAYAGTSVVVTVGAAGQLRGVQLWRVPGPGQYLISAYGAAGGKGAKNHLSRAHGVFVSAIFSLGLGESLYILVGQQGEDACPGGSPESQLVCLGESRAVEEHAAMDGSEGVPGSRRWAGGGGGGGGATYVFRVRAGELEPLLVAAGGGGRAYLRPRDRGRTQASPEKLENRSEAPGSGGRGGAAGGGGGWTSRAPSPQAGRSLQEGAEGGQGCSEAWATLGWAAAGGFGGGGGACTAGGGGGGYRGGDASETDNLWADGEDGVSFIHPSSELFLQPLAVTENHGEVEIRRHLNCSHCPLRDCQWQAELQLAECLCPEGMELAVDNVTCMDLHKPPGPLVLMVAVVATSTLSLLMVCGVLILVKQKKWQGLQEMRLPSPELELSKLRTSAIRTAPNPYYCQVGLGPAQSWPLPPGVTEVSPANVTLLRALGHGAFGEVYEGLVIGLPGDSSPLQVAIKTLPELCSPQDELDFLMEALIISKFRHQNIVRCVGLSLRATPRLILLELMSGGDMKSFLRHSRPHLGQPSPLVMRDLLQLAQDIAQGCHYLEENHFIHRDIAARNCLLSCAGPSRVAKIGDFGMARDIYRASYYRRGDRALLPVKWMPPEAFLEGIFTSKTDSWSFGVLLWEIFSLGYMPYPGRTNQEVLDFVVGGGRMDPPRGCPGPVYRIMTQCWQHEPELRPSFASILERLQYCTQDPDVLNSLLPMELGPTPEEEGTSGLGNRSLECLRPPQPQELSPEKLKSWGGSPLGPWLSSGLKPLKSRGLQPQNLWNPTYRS
Structure (SMILES),inhibition [1],inhibition [2],inhibition [3],inhibition [4],inhibition [5],inhibition [6],inhibition [7],inhibition [8],inhibition [9],inhibition [10],inhibition [11],inhibition [12],inhibition [13],inhibition [14],inhibition [15],inhibition [16],inhibition [17],inhibition [18],inhibition [19],inhibition [20]
c1ccc(-c2n[nH]cc2-c2ccnc(-c3ccc(OCCn4ccnc4)cc3)c2)nc1,2.03%,0.34%,6.98%,0.38%,3.12%,-0.46%,4.76%,19.9%,65.9%,1.62%,11.4%,3.19%,19.5%,1.86%,3.3%,1.49%,4.59%,0.89%,12.7%,0.8%
NS(=O)(=O)c1cccc(N/C=C2\C(=O)Nc3ccccc32)c1,3.54%,2.83%,6.08%,1.37%,2.13%,-2%,0.9%,9.08%,35.3%,16.4%,63.9%,3.62%,2.43%,6.57%,45.2%,-0.34%,8.83%,2.31%,6.78%,3.74%
CS(=O)(=O)CCNCc1ccoc1-c1ccc2ncnc(Nc3ccc(OCc4ccccc4)cc3)c2c1,1.03%,-1.22%,-0.53%,-0.17%,-0.95%,-0.19%,0.82%,3.88%,5.6%,1.94%,6.88%,5.01%,1.5%,2.27%,2.3%,0.74%,3.57%,1.79%,8.23%,1.59%
CCS(=O)(=O)c1ccc(OC)c(Nc2ncc(-c3cccc(F)c3)o2)c1,6.38%,7.39%,10.4%,3.25%,2.43%,-1.97%,0.45%,46.8%,77%,74.7%,97%,4.96%,9.62%,19.7%,81.3%,0.05%,34.1%,20.4%,64.1%,7.85%
COC(=O)Nc1nc2cc(Oc3ccc(NC(=O)Nc4ccccc4)cc3)ccc2[nH]1,1.86%,3.81%,9.99%,0.07%,1.12%,-1.68%,-0.28%,4.55%,7.27%,29.2%,68%,2.82%,12%,4.22%,8.76%,25.3%,67.9%,2.87%,4.96%,2.55%
CNC(=O)c1ncccc1Nc1nc(Nc2cc3c(cc2OC)CCCN3C(=O)CN(C)C)nc2[nH]ccc12,2.8%,4.62%,-0.74%,1.24%,1.63%,2.81%,0.89%,4.97%,5.02%,5.24%,3.44%,1.27%,4.76%,3.12%,1.68%,-0.63%,0.67%,2.48%,4.71%,86.9%
CS(=O)(=O)CCNCc1ccc(-c2ccc3ncnc(Nc4ccc(OCc5ccccc5)cc4)c3c2)o1,2.16%,6.4%,5.72%,1.29%,0.35%,-2%,-1.45%,3.83%,6.56%,2.46%,8.96%,2.54%,2.47%,3.32%,4.61%,4.25%,1.48%,4.19%,22%,4.28%
CCOc1ccc2c(-c3ccnc(Nc4cc(OC)cc(C(F)(F)F)c4)n3)cnn2n1,1.63%,-2.13%,6.23%,1.22%,5.38%,0.66%,9.24%,4.19%,19.1%,7.32%,56.5%,-2.22%,2.86%,1.55%,14.5%,2.02%,5.97%,1.12%,4.52%,0.61%
c1cnn2ncc(-c3ccnc(NCCCN4CCOCC4)n3)c2c1,0.08%,2.8%,4.8%,2.27%,1.4%,-1.85%,-2.75%,5.58%,6.83%,5.59%,5.88%,6.89%,4.06%,9.96%,3.97%,-0.98%,-1.13%,1.55%,1.64%,2.87%
OCCCNc1nccc(-c2c(-c3ccc(F)cc3)nn3cc(C(F)(F)F)ccc23)n1,0.19%,-0.95%,-4.2%,1.8%,0.99%,0.08%,1.33%,4.84%,6.21%,3.28%,8.99%,1.58%,0.33%,-0.18%,0.98%,-1.46%,-0.39%,1.91%,5.83%,3.02%
COc1ccc2ncn(-c3cc(O[C@H](C)c4ccccc4C(F)(F)F)c(C(N)=O)s3)c2c1,1.39%,-0.98%,5.43%,1.01%,-1.12%,0.5%,6.44%,2.92%,14.1%,-1.6%,14.7%,-1.17%,2.71%,1.09%,3.92%,0.71%,2.83%,0.65%,2.2%,0.48%
CC(C)c1ccc(-c2cc(-c3c[nH]nc3-c3ccccn3)ccn2)cc1,1.69%,-1.37%,1.1%,0.74%,0.23%,0.23%,0.8%,9.43%,32.4%,0.6%,2.85%,0.06%,3.83%,1.04%,1.23%,-0.59%,3.5%,1.31%,-0.13%,1.24%
CNC(=O)c1sc(-n2cnc3cc(OC)c(OC)cc32)cc1OCc1ccccc1C(F)(F)F,3.59%,0.71%,7.26%,-0.02%,0.52%,-2.82%,-0.34%,4.23%,12.4%,4.06%,6.11%,2.29%,6.55%,1.67%,1.95%,-0.58%,0.44%,3.6%,11.9%,2.32%
